Results published in the supplement of paper PMC6555819.

What follows are sequences tested on VDR:RXRa (NR concentration 270 nM, RXRa partner concentration 90 nM) (assay: PBM binding z-score (relative to random genomic background probes); higher = stronger binding; sequences stand for … in GC…GCGATTGACAGCGTAGAATGAAGG).
Protocol: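 Protein-binding microarray (Agilent 4x180K custom design, double-stranded 60-nt probes: 5' GC cap, 34-nt variable region, 24-nt constant primer region; full probe sequence given). Purified or IVT nuclear receptor:RXRα heterodimers (3:1 NR:RXRα, mostly 270:90 nM) or homodimers were incubated for 1 h in PBS with 2% milk and no ligand, then detected with Alexa488 antibodies. Fluorescence from o1-orientation probes (~5 replicates averaged) was converted to z-scores against 500 random hg19 background probes. Variable regions are seed direct-repeat (DR0–DR5) sites, all their single-nucleotide variants and half-site ablations.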

Sequence | PBM binding z-score
AGAATGAGGATACCAAAGATCAGGGAAACGCTTG | -0.361
ATATGTAGGTTAAGAGTCATTCAGGTTGGTTCGC | 1.6
TCGAGTAGGTTACTCGGGGCATTCAGCCAACATA | 3.33
CTCGAAAGGTCGGTTTAGGTGAGTATACGGATAA | 1.28
GCTGCTAGGTCAGGTTGGTCAGCTACCGGGTACG | 0.397
CCGGCTGGGGCAAGGTTACCATAACGCACAGCCA | -0.269
CAAACTAGTTCACAGAGGTCAAAGTCCGTGCGTA | 7.47
GCTAGCAGGCCATTTGGGTCACGCAATGACGGGC | 1.61
AGAATGAGGGTATACGTAGATCAGGGAAGAAAGT | 0.239
CCTACTGGGCCATTCAGAGGTCATTGAGCATATG | 4.17
GCTGCTAAGTCAGGTTGGTCAGCTAACGGGTACG | -0.547
GCTCGGAGGACAGGGTCAGAGCTTTGTCCGTAGA | 1.08
CGTCCAAGGTCAGAGAGGTGAGTGAATGCCGAGT | 4.78
CGTCCAGGGTCAATGCTAGGTCAGTGAAAGCATT | 4.9
ACTCGGACGACAAAGGTCAGAGCTACGCCAGTGA | 2.76
TCTGCTAGGTCAGTTGGTCAGCAAACGAGCTGCC | 0.276
ATATGTAGGTTATCGGATCATTCAGTTTGCGCAT | 1.58
TCTTGTAGATCAGCAGGTGAAGAAAGCTGGCCAA | 0.208
CGTCCAAGGTCAAGGCTAGGTCAGTGAAAGCATT | 5.06
ATCTCTAGGTAACAAGATCAGTGAAAGAGAGGAC | 0.388

Sequence | PBM binding z-score
TCATATAGGTAAAAGGTGAAGGTCGGTGTGGTAA | 1.92
CCAAGCAGGCCAATCTGGGTCACTCAAGGCTTGA | 0.733
CCTAGTTGGTCAAGGTCAGACACGCTATAGGTAC | 2.83
CGAACTAGGTCATCCAGGACAGTTAATACATTGA | 4.42
TAGCCTAGGGCAGATCGGGCCAGTATACGCTATA | -0.562
TCGAGTAGGTTAGGGGCATCCAGAATGGCGTCGA | 0.536
ATCTCTAGGTAAAGATAGTTCATTGAATGCAAAT | 2.07
CAGACTAGGTCACGAAAGGTCAAAGTCGAATGAC | 6.8
CGTCGAAGGTCAGAGAGGTCAGTGAATGCCGAGT | 7.5
CAAACTAGGTCACGAAAGGTAAAAGTCGAATGAC | 3.25
CCTACTGGGCCAAGGTCATTAATCAGTCAAAGCA | 2.84
TCTTGTAGATCAAGCAGATTAAGAAAGCCTGAGT | 0.437
ATATGTAGGTTACATCCGGGTCCTTCAGGCTATG | 0.695
CCTGCTAGGTCATGGTCAGCTAATCTACAGTATG | 1.7
CCTACTGGGCCAAGATCATTGATCAGTCAAAGCA | -0.601
ATATGTAGGTTATCGGGTAATTCAGTTTGCGCAT | 1.54
CCGACTGGGGCATAAGGTTACCAGAAGCCAGCCC | 0.214
CGTCCAAGGTCGGAGAGGTCAGTGAATGCCGAGT | 6.04
CTTACTGGGCCATCAGGTCATTGATATCAACGTT | 1.91
CGAACTAGGTCATTGACAGGACAGGGAATAGTAA | 2.12
